# Screening results deposited in PubChem BioAssay by several laboratories.
# MIN6 prolif: induces beta-cell replication in MIN6 cells. MIN6 cells proliferation, ATPlite luminescence, 48 h; cells starved in 0.2% serum; 100% = growth in 10% serum. proliferation, % at 10 µM. 330,000 compounds, 0.29% hits. AID 2380;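 active means compounds whose signal lies at least 3.5 SD above the mean of all wells on their plate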
# HTR5A inv ctr: HTR5A inverse agonism, opioid heterodimer counter-screen | P47898 | HTR5A cell line, luminescence | inhibition, % at 9.3 µM | 340,000 compounds, 0.083% hits; in the data active means inhibition mostly above about 23%, no sharp cut-off; inactive means mostly below about 18%
# MOR-DOR inv ag: inverse agonist of human OPRM1-OPRD1 heterodimerization | cell-based MOR-DOR heterodimer luminescence, inverse agonism | 340,000 compounds, 0.21% hits | P35372+P41143 | AID 504357 | inhibition, % at 9.3 µM; in the data active means inhibition above about 22%, passing the limit was not always enough
# Target sequence (P35372 whole entry, looked up): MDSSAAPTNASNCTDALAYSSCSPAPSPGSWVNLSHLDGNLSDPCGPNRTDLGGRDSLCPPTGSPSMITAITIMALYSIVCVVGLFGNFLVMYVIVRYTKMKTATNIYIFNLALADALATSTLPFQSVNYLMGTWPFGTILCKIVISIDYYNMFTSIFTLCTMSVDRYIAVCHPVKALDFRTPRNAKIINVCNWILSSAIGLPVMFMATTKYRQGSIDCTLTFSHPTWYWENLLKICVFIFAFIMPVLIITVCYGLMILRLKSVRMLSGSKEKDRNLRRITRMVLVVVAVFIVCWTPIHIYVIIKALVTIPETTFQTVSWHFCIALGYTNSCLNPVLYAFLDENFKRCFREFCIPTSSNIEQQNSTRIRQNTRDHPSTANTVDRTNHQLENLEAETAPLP
# Target sequence (P41143 whole entry, looked up): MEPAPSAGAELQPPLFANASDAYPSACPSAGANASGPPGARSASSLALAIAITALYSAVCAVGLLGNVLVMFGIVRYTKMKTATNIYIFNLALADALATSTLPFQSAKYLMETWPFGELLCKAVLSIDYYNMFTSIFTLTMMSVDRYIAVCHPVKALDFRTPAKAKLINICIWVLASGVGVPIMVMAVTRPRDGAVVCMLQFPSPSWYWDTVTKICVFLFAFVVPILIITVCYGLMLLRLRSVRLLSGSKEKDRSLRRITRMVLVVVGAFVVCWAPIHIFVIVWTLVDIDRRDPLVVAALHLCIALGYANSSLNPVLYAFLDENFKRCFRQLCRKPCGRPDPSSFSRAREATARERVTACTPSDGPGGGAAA
# HTR5A ag ctr: counter-screen for OPRM1-OPRD1 agonists: human HTR5A agonism; activation, % at 9.3 µM; 340,000 compounds, 0.61% hits; HTR5A agonist assay, luminescence, cell-based; P47898; in the data active means activation mostly above about 9.5%, no sharp cut-off; inactive means mostly below about 7.6%
# MOR-DOR ag: agonists of human mu-delta opioid receptor heterodimerization. P35372+P41143. cells, OPRM1-OPRD1 heterodimerization, luminescence. activation, % at 9.3 µM. 340,000 compounds, 0.3% hits; in the data active means activation above about 18%
# V-ATPase pH: regulators of yeast V-ATPase proton transport; S. cerevisiae, pHLuorin cytosolic pH fluorescence; response, % at 10 µM; 350,000 compounds, 0.37% hits; in the data active means response mostly above about 7.3%, no sharp cut-off; inactive means mostly below about 5.4%; further: actives read high
# MOR-DOR inv conf: confirmation of human OPRM1-OPRD1 heterodimerization inverse agonists; shares compounds with MOR-DOR inv ag; cells expressing OPRM1/OPRD1 heterodimer, luminescence; inhibition, % at 9.3 µM; 580 compounds, 20% hits; in the data active means inhibition above about 32%
# HTR5A inv ctr2: counter-screen for OPRM1-OPRD1 inverse agonists: human HTR5A inverse agonism. shares compounds with MOR-DOR inv ag. 580 tested, under 10 active. AID 504914. inhibition, % at 9.3 µM. HTR5A-expressing cells, luminescence; call rule not given here
# Hits are given with their value; - = inactive; . = no result given. Only some compounds are listed: those with a hit (about 1.7% of all), similar ones and a draw of the others.
SMILES,MIN6 prolif,HTR5A inv ctr,MOR-DOR inv ag,HTR5A ag ctr,MOR-DOR ag,V-ATPase pH,MOR-DOR inv conf,HTR5A inv ctr2
CCCCNc1nc(=S)[nH]c2cc(OC)c(OC)cc12,-,-,-,-,-,-,.,.
O=C(/C=C/c1ccccc1)NNc1ccc(Cl)cc1,-,-,31,-,-,-,-,-
CCC(=O)NC(c1ccc(OC)cc1)c1c(O)ccc2ccccc12 (stereo not drawn),-,-,-,-,-,-,.,.
CCN(CC(=O)NCCN1CCOCC1)S(=O)(=O)c1ccc(F)cc1,-,-,-,-,-,-,.,.
COc1cc(SC)ccc1C(=O)NCCOc1ccc(C)c(C)c1,-,-,-,-,-,-,.,.
Cn1c(=O)[nH]c(=O)c2c1nc(N1CCNCC1)n2Cc1cccc2ccccc12,-,-,38,-,-,-,-,-
CC1CC(C)CN(C(=O)Cn2ncc3c([nH]c4ccccc43)c2=O)C1 (stereo not drawn),-,-,-,-,-,-,.,.
CC(NC(=O)CCc1c[nH]c2ccccc12)c1ccccc1 (stereo not drawn),-,-,-,-,-,-,.,.
CCC1CCCCN1CCCNC(=O)c1csc2c1CCCCC2 (stereo not drawn),-,-,-,-,-,-,.,.
COc1ccc(Oc2cnn(-c3ccccc3)c(=O)c2Br)cc1,-,-,-,-,-,-,.,.
CC(=O)NC(c1ccc(Cl)cc1)c1c(O)ccc2ccc(O)cc12 (stereo not drawn),-,-,33,-,-,-,-,-
CCOC(=O)CN1C(=O)C(=O)c2cccc(C)c21,-,-,75,-,-,-,-,-
O=C(CCNC(=O)c1ccccc1Cl)NCC(c1ccco1)N1CCCC1 (stereo not drawn),-,-,-,-,-,-,.,.
Cc1ccc(OCCN2C(=O)C(=O)c3cccc(C)c32)cc1,-,-,42,-,-,-,-,-
CC(C)CNS(=O)(=O)c1ccc(CCC(=O)NCCC2=CCCCC2)cc1,-,-,-,-,-,-,.,.
O=C(O)c1ccccc1C(=O)NNc1ccc(Cl)cc1,-,-,39,-,-,-,-,-
Cn1c(=O)c2c(nc(N3CCNCC3)n2Cc2cccc3ccccc23)n(C)c1=O,-,-,42,-,-,-,-,-
COc1ccc(-c2cc3c(nn2)-c2ccccc2C3=O)cc1,-,-,91,-,-,-,75,-
O=C(CN1CCC(C(=O)c2ccc(F)cc2)CC1)Nc1ccccc1Cl,-,-,-,-,-,-,.,.
COc1ccc(CN(CC(=O)NCCc2ccccc2)C(=O)CCC(=O)Nc2ccccn2)cc1,-,-,-,-,-,-,.,.
O=C1c2ccccc2-c2nnc(-c3ccccc3)cc21,-,-,97,-,-,-,99,-
Cc1cc(N2CCN(C)CC2)ccc1NC(=O)c1cccc(S(=O)(=O)N2CCc3ccccc3C2)c1,-,-,-,-,-,-,.,.
C[C@H]1CCC/C=C/[C@@H]2C[C@H](O)C[C@H]2[C@H](O)[C@H](S(=O)c2ccc(O)cc2)CC(=O)O1 (stereo partly drawn),.,-,44,-,-,-,-,-
Cc1cc(OC(F)F)ccc1NC(=S)NCCc1ccccc1,-,-,-,-,-,-,.,.
COc1ccc(N2C[C@H](Cc3ccccc3)[C@@H](CC(=O)Nc3ccccc3)C2=O)cc1,.,.,.,.,.,-,.,.
SMILES,MIN6 prolif,HTR5A inv ctr,MOR-DOR inv ag,HTR5A ag ctr,MOR-DOR ag,V-ATPase pH,MOR-DOR inv conf,HTR5A inv ctr2
COc1ccc(CC2(CO)CCN(C(C)Cc3ccc(Cl)cc3)CC2)cc1 (stereo not drawn),-,-,-,-,-,-,.,.
Cc1cccc(-c2cc3c(nn2)-c2ccccc2C3=O)c1,-,-,88,-,-,-,-,-
O=C(NNc1ccc(Cl)cc1)c1sccc1Cl,-,-,47,-,-,-,-,-
COc1ccccc1CCN1CCCC(CN(C)CC(C)(C)CO)C1 (stereo not drawn),-,-,-,-,-,-,.,.
CN(C)S(=O)(=O)c1ccc(/C(O)=C2/C(=O)C(=O)N(Cc3cccnc3)C2c2cccs2)cc1 (stereo not drawn),-,-,40,-,-,-,-,-
N#CC(C#N)=C1C=CC=CN1/C(=C\c1ccco1)C(=O)c1ccc(Cl)cc1,.,-,34,-,-,-,-,-
